In PubChem BioAssay (NCI):
Compounds without any hit were thinned out: in the full panel of roughly 79,000, 15% have a hit. Active and inactive are the calls of the source. No stated cut-off is given here; in the data, active means growth inhibition above about 70%; inactive means the rest.

Tests used:
[1] = NCI Yeast Anticancer Drug Screen. Data for the rad52 strain (AID 147);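 further: 0% = growth of vehicle-treated control cultures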; details: S. cerevisiae rad52 mutant growth inhibition, hits give high values
Outline: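 Vehicle-treated cultures served as the reference for growth inhibition of compound-exposed yeast bearing a DNA repair mutation.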

[2] = NCI Yeast Anticancer Drug Screen. Data for the wt1 strain (AID 149);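 further: 0% = growth of vehicle-treated wt1 cultures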; details: S. cerevisiae wt1 strain (SPY 50644) growth inhibition, hits give high values
Outline: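 Growth inhibition read against vehicle controls after compound exposure of the wt1 yeast strain.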

[3] = NCI Yeast Anticancer Drug Screen. Data for the rad50EPP+ strain (AID 151);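 further: 0% = growth of vehicle-treated control cultures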; details: S. cerevisiae rad50 mutant strain, hits give high values
Outline: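 In this screen, rad50EPP+ yeast were exposed to compounds. Growth inhibition was scored against vehicle-treated controls.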

[4] = NCI Yeast Anticancer Drug Screen. Data for the mgt1 strain (AID 153); details: S. cerevisiae mgt1 mutant growth inhibition, hits give high values
Outline: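 mgt1 strain exposed; growth vs vehicle control recorded as inhibition.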

[5] = NCI Yeast Anticancer Drug Screen. Data for the rad50 strain (AID 155);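 further: 0% = growth of vehicle-only cultures of the same strain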; details: S. cerevisiae rad50 strain growth inhibition, hits give high values
Outline: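 Readout: growth inhibition relative to vehicle-treated cultures. Compound exposure was carried out in a genetically defined yeast strain deficient in DNA damage repair.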

[6] = NCI Yeast Anticancer Drug Screen. Data for the mec2-1 strain (AID 157); details: S. cerevisiae mec2-1 strain, hits give high values
Outline: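 Vehicle-treated cultures served as reference for growth inhibition of compound-exposed mec2-1 yeast.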

[7] = NCI Yeast Anticancer Drug Screen. Data for the rad14 strain (AID 159);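 further: 0% = growth of vehicle-treated control cultures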; details: S. cerevisiae rad14 strain growth inhibition, hits give high values
Outline: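 Growth inhibition vs vehicle controls; genetically altered yeast strain (DNA damage repair defect) treated with test compounds.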

[8] = NCI Yeast Anticancer Drug Screen. Data for the sgs1 mgt1 strain (AID 161);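 further: 0% = growth of cultures given vehicle only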; details: S. cerevisiae sgs1 mgt1 strain, hits give high values
Outline: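 Read-out: growth inhibition vs vehicle controls. Cells: mutant yeast strain deficient in DNA damage repair.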

[9] = NCI Yeast Anticancer Drug Screen. Data for the CLN2oe strain (AID 163);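 further: 0% = growth of vehicle-only control cultures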; details: S. cerevisiae CLN2oe strain, hits give high values
Outline: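 Inhibition relative to vehicle-treated yeast is reported. Cells: strain with genetic alteration in cell-cycle control, grown with compound.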

[10] = NCI Yeast Anticancer Drug Screen. Data for the cln2 rad14 strain (AID 165);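 further: 0% = growth equal to vehicle treated cultures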; details: S. cerevisiae cln2 rad14 strain, hits give high values
Outline: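 Each compound was tested on cln2 rad14 yeast. Inhibition of growth was calculated against vehicle-exposed controls.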

[11] = NCI Yeast Anticancer Drug Screen. Data for the bub3 strain (AID 167); details: S. cerevisiae bub3 mutant strain, hits give high values
Outline: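 Readout: yeast growth inhibition, expressed relative to vehicle-only wells. The test organism is a mutant strain from a panel with lesions in DNA repair or checkpoint genes.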

[12] = NCI Yeast Anticancer Drug Screen. Data for the wt2 strain (AID 169);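 further: 0% = growth of vehicle-treated yeast cultures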; details: S. cerevisiae wt2 strain growth inhibition, hits give high values
Outline: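 Inhibition of yeast growth was determined after compound treatment, normalised to controls receiving only vehicle.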

[13] = NCI Yeast Anticancer Drug Screen. Data for the mlh1 strain (AID 171);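 further: 0% = growth of vehicle-treated control cultures of the same strain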; details: S. cerevisiae mlh1 strain growth inhibition, hits give high values
Outline: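 Vehicle-normalised growth inhibition of a repair- or checkpoint-altered yeast strain following compound treatment.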

[14] = NCI Yeast Anticancer Drug Screen. Data for the sgs1 strain (AID 173);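 further: 0% = growth of vehicle-only control cultures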; details: S. cerevisiae sgs1 mutant, hits give high values
Outline: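 Screen format: yeast with repair or checkpoint alterations, compound exposure, growth read relative to vehicle.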

[15] = NCI Yeast Anticancer Drug Screen. Data for the mlh1 rad18 strain (AID 175); details: S. cerevisiae mlh1 rad18 strain growth inhibition, hits give high values
Outline: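 Vehicle-treated cultures served as the reference for growth inhibition in a yeast strain carrying DNA damage repair alterations exposed to each compound.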

[16] = NCI Yeast Anticancer Drug Screen. Data for the rad18 strain (AID 177); details: S. cerevisiae rad18 mutant growth inhibition, hits give high values
Outline: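 Test articles were incubated with altered yeast defective in DNA damage repair. Results are given as inhibition of growth versus vehicle.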

[17] = at 5.0 µM (retest, dose inferred, filed as 0.5)
[18] = at 50.0 µM (retest, dose inferred, filed as 5.0)

Measured: growth inhibition

O=C(Nn1c(-c2ccccc2)nc2ccccc2c1=O)c1ccc(CS)cc1
inactive: [1]; at 1.2 µM 5% | [1]; at 3.7 µM 20% | [1]; at 11.0 µM 12% | [1]; at 33.0 µM 53% | [2]; at 1.2 µM -4% | [2]; at 3.7 µM -6% | [2]; at 11.0 µM -1% | [2]; at 33.0 µM 23% | [3]; at 1.2 µM -2% | [3]; at 3.7 µM 6% | [3]; at 11.0 µM 5% | [3]; at 33.0 µM 31% | [4]; at 1.2 µM -9% | [4]; at 3.7 µM -19% | [4]; at 11.0 µM -17% | [4]; at 33.0 µM 23% | [5]; at 1.2 µM -5% | [5]; at 3.7 µM 2% | [5]; [17] -35% | [5]; at 11.0 µM 8% | [5]; at 33.0 µM 47% | [5]; [18] 10% | [6]; at 1.2 µM -4% | [6]; at 3.7 µM -17% | [6]; [17] -23% | [6]; at 11.0 µM -15% | [6]; at 33.0 µM 24% | [6]; [18] 34% | [6]; at 50.0 µM 43.4% | [7]; at 1.2 µM -16% | [7]; at 3.7 µM -16% | [7]; at 11.0 µM -19% | [7]; at 33.0 µM 21% | [8]; [17] -11% | [8]; [18] 27% | [8]; at 50.0 µM 60.2% | [9]; at 1.2 µM -11% | [9]; at 3.7 µM 10% | [9]; at 11.0 µM 0% | [9]; at 33.0 µM 20% | [10]; [17] 19% | [10]; [18] 40% | [10]; at 50.0 µM 27.5% | [11]; at 1.2 µM -7% | [11]; at 3.7 µM -14% | [11]; [17] -12% | [11]; at 11.0 µM -13% | [11]; at 33.0 µM 47% | [11]; at 50.0 µM 50.8% | [12]; at 1.2 µM 9% | [12]; at 3.7 µM 6% | [12]; at 11.0 µM 9% | [12]; at 33.0 µM 34% | [13]; at 1.2 µM 9% | [13]; at 3.7 µM 7% | [13]; at 11.0 µM 10% | [13]; at 33.0 µM 53% | [14]; at 1.2 µM 15% | [14]; at 3.7 µM 8% | [14]; at 11.0 µM 21% | [14]; at 33.0 µM 65% | [15]; [17] -22% | [15]; at 50.0 µM 48% | [16]; at 1.2 µM 15% | [16]; at 3.7 µM 16% | [16]; at 11.0 µM 14% | [16]; at 33.0 µM 62%
active: [1]; at 100.0 µM 98% | [2]; at 100.0 µM 98% | [3]; at 100.0 µM 76% | [4]; at 100.0 µM 97% | [5]; at 50.0 µM 79.2% | [5]; at 100.0 µM 98% | [6]; at 100.0 µM 97% | [7]; at 100.0 µM 97% | [9]; at 100.0 µM 97% | [11]; [18] 81% | [11]; at 100.0 µM 98% | [12]; at 100.0 µM 98% | [13]; at 100.0 µM 98% | [14]; at 100.0 µM 98% | [15]; [18] 74% | [16]; at 100.0 µM 98%

O=C1c2ccccc2-c2ccc(N=Cc3ccccc3)cc21
inactive: [1]; at 1.2 µM -6% | [1]; at 3.7 µM -8% | [1]; at 11.0 µM 10% | [1]; at 33.0 µM 68% | [2]; at 1.2 µM 1% | [2]; at 3.7 µM 8% | [2]; at 11.0 µM 14% | [2]; at 33.0 µM 27% | [2]; at 100.0 µM 69% | [3]; at 1.2 µM -2% | [3]; at 3.7 µM 24% | [3]; at 11.0 µM 34% | [4]; at 1.2 µM -4% | [4]; at 3.7 µM -2% | [4]; at 11.0 µM -5% | [4]; at 33.0 µM -1% | [4]; at 100.0 µM 58% | [5]; at 1.2 µM -14% | [5]; at 3.7 µM -11% | [5]; [17] 8% | [5]; at 11.0 µM 26% | [5]; at 33.0 µM 66% | [5]; [18] 51% | [6]; at 1.2 µM -4% | [6]; at 3.7 µM -2% | [6]; [17] 4% | [6]; at 11.0 µM -3% | [6]; at 33.0 µM 2% | [6]; [18] 21% | [6]; at 50.0 µM 5% | [6]; at 100.0 µM 24% | [7]; at 1.2 µM 3% | [7]; at 3.7 µM 2% | [7]; at 11.0 µM 3% | [7]; at 33.0 µM 18% | [7]; at 100.0 µM 45% | [8]; [17] 5% | [8]; [18] 27% | [8]; at 50.0 µM 36.9% | [9]; at 1.2 µM -7% | [9]; at 3.7 µM -11% | [9]; at 11.0 µM -13% | [9]; at 33.0 µM -8% | [9]; at 100.0 µM 24% | [10]; [17] -2% | [10]; [18] 9% | [10]; at 50.0 µM 6.45% | [11]; at 1.2 µM -6% | [11]; at 3.7 µM -3% | [11]; [17] 0% | [11]; at 11.0 µM -1% | [11]; at 33.0 µM 9% | [11]; [18] 18% | [11]; at 50.0 µM 31.6% | [11]; at 100.0 µM 54% | [12]; at 1.2 µM 5% | [12]; at 3.7 µM 6% | [12]; at 11.0 µM 18% | [12]; at 33.0 µM 51% | [13]; at 1.2 µM -2% | [13]; at 3.7 µM -8% | [13]; at 11.0 µM -5% | [13]; at 33.0 µM 23% | [14]; at 1.2 µM -13% | [14]; at 3.7 µM -11% | [14]; at 11.0 µM -4% | [14]; at 33.0 µM 19% | [15]; [17] -12% | [15]; [18] 46% | [15]; at 50.0 µM 56.5% | [16]; at 1.2 µM -10% | [16]; at 3.7 µM -8% | [16]; at 11.0 µM -4% | [16]; at 33.0 µM 12%
active: [1]; at 100.0 µM 96% | [3]; at 33.0 µM 87% | [3]; at 100.0 µM 97% | [5]; at 50.0 µM 82.5% | [5]; at 100.0 µM 96% | [12]; at 100.0 µM 92% | [13]; at 100.0 µM 79% | [14]; at 100.0 µM 86% | [16]; at 100.0 µM 84%
